Test results: PubChem BioAssay AID1159580 (chemical genetic matrix, 2015)
Out of some 5,500 compounds screened, about 2,000 (36%) were called active. Another 18% or so got no clear call; they are omitted. Rule as the data show it: active = normalized growth mostly below about 0.91 (no sharp cut-off); inconclusive = no clear call, values can overlap the other calls; inactive = mostly above about 0.92. Some of the results follow.

Experiment: chemical genetic growth profiling, strain panel (AID 1159580);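 also: tested at 20 µM; growth read once vehicle control cultures reached saturation at 30 °C; 1 = growth at the plate median or of vehicle wells; lower values mean less growth of the strain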
Conditions: S. cerevisiae deletion strains, growth OD

Measured: normalized growth

O=C(O)c1cc[c]([Hg][Cl])cc1
active: locus YAL040C, strain CLN3, active compounds read low 0.825 | locus YER002W, strain NOP16, active compounds read low 0.757 | locus YGR078C, strain PAC10, active compounds read low 0.339 | locus YNL197C, strain WHI3, active compounds read low 0.731 | locus YOR083W, strain WHI5 (second series), active compounds read low 0.77
inactive: locus YCL061C, strain MRC1 (second series), active compounds read low 1.01 | locus YDR150W, strain NUM1, active compounds read low 1 | locus YDR363W, strain ESC2, active compounds read low 0.943 | locus YMR307W, strain GAS1, active compounds read low 0.981 | locus YNL128W, strain TEP1, active compounds read low 0.955 | locus YNL175C, strain NOP13, active compounds read low 0.918 | locus YNL224C, strain SQS1, active compounds read low 0.948 | locus YNL322C, strain KRE1, active compounds read low 1.01 | locus YPL055C, strain LGE1, active compounds read low 0.961
